DT40 TDP1 CPT: qHTS for Inhibitors of human tyrosyl-DNA phosphodiesterase 1 (TDP1): qHTS in cells in presence of CPT. Potency, µM (doses to about 46.2 µM), for inactives: top-dose activity change, negative = growth inhibition, hits mostly inhibitors. chicken DT40 Tdp1-/-;hTDP1 cells + 20 nM CPT, ATP luminescence, 48 h. 420,000 compounds, 12% hits. AID 686979, 2013; also: potency is read from the fitted curve at half-maximal effect; % is scaled to controls: 0 for no effect and ±100 for the full control effect; nearly all actives have a fitted effect of over 55% in size
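Chicken DT40 Tdp1-/- cells stably complemented with human TDP1 were seeded at 400 cells/well in medium containing 20 nM camptothecin, exposed to pin-transferred compounds, and grown at 37 °C for at least 48 hr. Viability was read as ATP luminescence.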
TDP1 block: qHTS Assay for Inhibitors of Tyrosyl-DNA Phosphodiesterase (TDP1). Potency, µM (titrated, usually from 130 µM), without a hit: top-dose activity change, negative = inhibition, most hits filed as inhibitors. 350,000 compounds, 0.28% hits. recombinant TDP1, AlphaScreen DNA substrate cleavage. Tyrosyl-DNA phosphodiesterase 1 (Homo sapiens), Q9NUW8; also: potency is read from the fitted curve at half-maximal effect; % is scaled to controls: 0 for no effect and ±100 for the full control effect; nearly all actives have a fitted effect of over 40% in size
Target sequence (Q9NUW8 whole entry, looked up): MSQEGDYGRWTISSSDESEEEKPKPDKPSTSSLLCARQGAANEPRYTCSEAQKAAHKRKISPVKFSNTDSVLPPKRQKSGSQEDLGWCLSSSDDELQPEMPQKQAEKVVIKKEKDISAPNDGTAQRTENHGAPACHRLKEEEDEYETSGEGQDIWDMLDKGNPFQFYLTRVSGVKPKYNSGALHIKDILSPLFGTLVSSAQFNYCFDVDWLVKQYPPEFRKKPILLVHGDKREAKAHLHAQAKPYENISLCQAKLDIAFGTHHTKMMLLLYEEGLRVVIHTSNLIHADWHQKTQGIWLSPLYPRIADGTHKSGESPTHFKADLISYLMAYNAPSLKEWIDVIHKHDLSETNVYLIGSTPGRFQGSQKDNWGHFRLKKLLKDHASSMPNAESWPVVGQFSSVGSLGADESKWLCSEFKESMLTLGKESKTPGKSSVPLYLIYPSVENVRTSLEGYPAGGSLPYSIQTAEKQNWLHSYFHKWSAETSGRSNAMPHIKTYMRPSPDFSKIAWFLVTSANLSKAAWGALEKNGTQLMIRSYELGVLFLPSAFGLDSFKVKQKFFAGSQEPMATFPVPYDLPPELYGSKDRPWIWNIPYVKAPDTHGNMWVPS
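Steps: enzyme plus compound, 15 min RT; add biotin/phosphotyrosine-FITC oligonucleotide (15 nM final), react 5 min; add donor/acceptor beads (10 ug/ml final), 10 min; read AlphaScreen. Tdp1 at 1 nM final.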
TDP1 cell noCPT: qHTS for Inhibitors of human tyrosyl-DNA phosphodiesterase 1 (TDP1): qHTS in cells in absence of CPT; Potency, µM (top dose mostly 46.2 µM), without a hit: at the top dose activity change, negative = growth inhibition, actives largely listed as inhibitors; 420,000 compounds, 15% hits; DT40 Tdp1-/- hTDP1 cells, no CPT, ATP luminescence, 48 h; also: potency is read from the fitted curve at half-maximal effect; % is scaled to controls: 0 for no effect and ±100 for the full control effect; nearly all actives have a fitted effect of over 55% in size
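Growth kinetics read by CellTiter-Glo luminescence after ≥48 hr at 37 °C. Cells: DT40 Tdp1-/- stably carrying human TDP1, 400 per well, compound exposure in the absence of CPT (DMSO vehicle).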
IL1B secr inh: qHTS for Inhibitors of Inflammasome Signaling: IL-1-beta AlphaLISA Primary Screen | AID 743279, 2014 | THP-1 LPS/ATP IL-1B secretion, AlphaLISA, 16 h; active compounds read low | activity change, % at 57.5 µM | 360,000 compounds, 4.7% hits; in the data active = activity change below about -50%; inconclusive = mostly about -30% to -49%; also: % is scaled to controls: 0 for no effect and ±100 for the full control effect
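THP-1 cells pretreated 1 hr with compounds (up to 57.5 uM final), then stimulated with LPS (250 ng/mL final) plus ATP (1.25 mM final); secreted IL-1B measured by AlphaLISA after 16 hr, decreased signal indicating inhibition.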
HepG2 viability: qHTS for Inhibitors of TGF-b: Cytotox Counterscreen; Potency, µM (highest dose often 46.1 µM), without a hit: at the top dose activity change, negative = cytotoxicity, most hits filed as cytotoxic; 410,000 compounds, 0.76% hits; HepG2 CAGA-GFP viability, ATP luminescence, 18 h; also: potency is read from the fitted curve at half-maximal effect
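CellTiter-Glo luminescence gave cytotoxicity after 18 hours at 37 degrees C. The cells were HepG2 CAGA-GFP in 1% FBS DMEM, stimulated with 500 pg/mL TGF-beta after compound addition. %Activity was normalised to no-cell wells (complete cell-killing) and DMSO (no toxicity), and curves were fitted and classified.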
TGFb SMAD3 inh: qHTS for Inhibitors of TGF-b; HepG2 CAGA-GFP TGF-b/SMAD3 reporter, GFP fluorescence, 18 h; TGF-beta stimulated, 500 pg/mL final; Potency, µM (titrated, usually from 46.1 µM), for the others: at the highest dose activity, negative = inhibition, usual class: inhibitors; 410,000 compounds, 1.2% hits; AID 588855, 2011; also: potency is read from the fitted curve at half-maximal effect; % is scaled to controls: 0 for no effect and ±100 for the full control effect; nearly all actives have a fitted effect of over 65% in size
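Inhibition was scored as loss of TGF-beta-induced (500 pg/mL final, 18 hours, 37 degrees C) GFP in HEPG2 cells carrying a CAGA-GFP reporter, in DMEM with 1% FBS. Well GFP was summed per cell; Activity was normalised to unstimulated and stimulated DMSO wells, then concentration-response fitting.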
An asterisk follows results filed as active; i = inactive; ? = inconclusive; nt = not tested or not shown; [ ] = another dose, or the depositor's remark. Only some compounds are listed: those with a hit (about 19% of all), similar ones and a draw of the others. Unless noted, calls follow the shape of the dose curve; as a rule, active = well fitted curve in the direction sought with a large enough effect; inconclusive = small, poorly fitted or top-dose-only effect, or another doubt; inactive = no such curve, though single readings can be large; an effect the other way counts as inactive or inconclusive.

SMILES	DT40 TDP1 CPT	TDP1 block	TDP1 cell noCPT	IL1B secr inh	HepG2 viability	TGFb SMAD3 inh
CCOC(=O)Cn1c(=O)cc(C)c2ccccc21	8.2µM*	3%	12µM*	-10	7%	8%
Cc1ccc(-n2c(=O)c3c4c(sc3n(CC(=O)Nc3ccccc3C)c2=O)CCCCC4)cc1C	10%	1%	-3%	nt	2%	3%
CC(=O)n1cc(C=O)c2ccccc21	11%	nt	-28%	nt	0%	44%
O=C(Nc1ccccc1)Nc1ccc(-n2ccc(C(F)(F)F)n2)cc1	?	5%	18µM*	?	6%	14%
CCCCn1c(SCC(=O)c2ccccc2)nc2c(sc3ccccc32)c1=O	-12%	-6%	-16%	nt	-4%	1%
O=S(=O)(c1cccc(Br)c1)N1CCN(c2ccnc3cc(Cl)ccc23)CC1	?	4%	21µM*	i	24%	?
CC(=O)OC[C@@H]1CN(Cc2ccccc2)C[C@H](n2cnc3c(Nc4ccccc4)ncnc32)O1	?	nt	?	-1	16µM*	-30%
COc1cccc(-c2ncn(CCc3ccccc3OC)c2C(C)C)c1	7.3µM*	nt	5.8µM*	-10	nt	nt
Cc1cccc(Cn2c(Sc3nc(C)cs3)nc3c2c(=O)[nH]c(=O)n3C)c1	?	5%	18µM*	26	-6%	-18%
COC(=O)C1=C(C)N(Cc2ccccc2)C(=NCCN2CCOCC2)N[C@H]1CCc1ccccc1	?	0%	23µM*	-18	-7%	-3%
CCN(CC)CCNC(=O)c1cc(-c2cccnc2)nc2ccc(S(=O)(=O)N3CCC(C)CC3)cc12	?	3%	?	-99*	-8%	-1%
O=C(C1CC12CCN(Cc1cccc3cccnc13)CC2)N1CCN(Cc2cccs2)CC1 (stereo not drawn)	1.6µM*	nt	?	nt	nt	nt
Cc1ccccc1CSc1nc(-c2cccc(F)c2)nc2c1Cc1c(CO)cnc(C)c1O2	-8%	-5%	-10%	nt	1%	-12%
Cc1ccc(S(=O)(=O)N(CC(=O)NCCSc2ccccn2)c2ccc(C)c(C)c2)cc1	?	-3%	?	-53*	-17%	-3%
CCN(CC)CCn1c(=S)[nH]c2ccc(Cl)cc2c1=O	-1%	-3%	-19%	-10	-17%	?
COC(=O)/C=C/c1cc(O)ccc1O	0.73µM*	6%	1.2µM*	nt	nt	nt
CCc1ccccc1N1CC(C(=O)Nc2cc(C)on2)CC1=O (stereo not drawn)	-1%	nt	-1%	12	4%	-4%
COc1cc(OC)c(-c2oc3ccccc3c(=O)c2O)c(OC)c1	8.2µM*	nt	7.3µM*	9	4%	?
COc1ccc(C2C(=O)N(C3CCCCC3)CC(=O)N2CCC2=CCCCC2)cc1 (stereo not drawn)	?	5%	16µM*	nt	-21%	0%
Cc1ccc(CN2CCC(CNC(=O)Nc3ccccc3F)CC2)cc1	1%	2%	?	-53*	-26%	-6%
CCOc1ccc(NC(=O)N2CCN(c3ccc(Cl)c(Cl)c3)CC2)cc1	?	7%	1.3µM*	nt	-27%	nt
COc1ccc(C2Nc3ccccc3C(=O)N2CCCN(C)C)cc1COc1ccc(NC(C)=O)cc1 (stereo not drawn)	nt	-1%	nt	nt	nt	nt
Nc1nc(CC(=O)O)cs1	nt	12%	nt	nt	nt	nt
COCCNC(=O)c1c[nH]c2ccc(S(=O)(=O)N3CCc4ccccc43)cc2c1=O	15µM*	-3%	6.5µM*	?	-57%	-25%
COc1ccc(Nc2nc3cc(-c4ccsc4)sc3c(=O)n2C)cc1OC	13µM*	nt	?	14	-55%	-29%
SMILES	DT40 TDP1 CPT	TDP1 block	TDP1 cell noCPT	IL1B secr inh	HepG2 viability	TGFb SMAD3 inh
C=CCCC(=O)Nc1ccc(Br)cn1	?	-5%	18µM*	-14	-1%	0%
CN(C)S(=O)(=O)n1cc(/C=C(\NC(=O)c2ccccc2)C(=O)NCCN2CCOCC2)c2ccccc21	-19%	-1%	-13%	8	-16%	-16%
Cc1ccc(C)c(CSc2nnc3[nH]c(=O)cc(-c4ccccc4)n23)c1	-3%	-5%	-3%	nt	-4%	-5%
COc1cc(/C=C2/C(=N)N3C(c4ccccc4)=CSC3=NC2=O)ccc1OCC(=O)O	21µM*	6%	15µM*	-5	-3%	3%
COC(=O)c1ccc(NC(=O)CCc2c(C)nc3c(c2C)c(=O)n(C)c(=O)n3C)cc1	4%	-1%	-17%	nt	-1%	4%
O=C(NCc1ccccc1)c1nn(-c2ccccc2)nc1CO	-28%	5%	?	nt	-1%	0%
CC(C)c1ccc(NC(=S)Nc2ccc3[nH]c(=O)[nH]c3c2)cc1	-3%	4%	4%	-2	0%	12%
COc1cc(/C=N/Nc2ccc([N+](=O)[O-])cc2S(=O)(=O)N2CCOCC2)cc(OC)c1OC	4%	-1%	?	26	0%	7%
Cc1c(CC(=O)NCCc2ccccc2F)c(=O)oc2c(C)c3occ(C(C)(C)C)c3cc12	13µM*	-2%	16µM*	nt	-16%	?
CCC(=O)N1CCc2cc(S(=O)(=O)NC(C(=O)NCCc3ccc(OC)c(OC)c3)C(C)C)ccc21 (stereo not drawn)	-5%	0%	-4%	nt	-18%	-1%
CCn1cc([N+](=O)[O-])c(C(=O)N2N=C(c3cccc4ccccc34)CC2c2ccccc2O)n1 (stereo not drawn)	?	8%	13µM*	?	-55%	13µM*
O=C(CSc1n[nH]c(-c2ccccn2)n1)Nc1ccccc1	23µM*	4%	?	178	-34%	?
CCn1c(=O)cc(SCC(=O)N2CCOCC2)c2ccccc21	-16%	2%	-20%	-6	0%	40%
